Shown are actives, neighbours in structure and some others; about 2.4% of the full set was active somewhere.
D2 PAM-1: positive allosteric modulators of human D2 dopamine receptor; DiscoveRx D2 beta-arrestin cells, luminescence, 90 min; 100% = 57 uM dopamine signal; potentiation, % (test concentration not listed); 0.23% of 360,000 active; P14416; in the data active = potentiation above about 50%; inconclusive = mostly about 30% to 49%
Target sequence (P14416 whole entry, looked up): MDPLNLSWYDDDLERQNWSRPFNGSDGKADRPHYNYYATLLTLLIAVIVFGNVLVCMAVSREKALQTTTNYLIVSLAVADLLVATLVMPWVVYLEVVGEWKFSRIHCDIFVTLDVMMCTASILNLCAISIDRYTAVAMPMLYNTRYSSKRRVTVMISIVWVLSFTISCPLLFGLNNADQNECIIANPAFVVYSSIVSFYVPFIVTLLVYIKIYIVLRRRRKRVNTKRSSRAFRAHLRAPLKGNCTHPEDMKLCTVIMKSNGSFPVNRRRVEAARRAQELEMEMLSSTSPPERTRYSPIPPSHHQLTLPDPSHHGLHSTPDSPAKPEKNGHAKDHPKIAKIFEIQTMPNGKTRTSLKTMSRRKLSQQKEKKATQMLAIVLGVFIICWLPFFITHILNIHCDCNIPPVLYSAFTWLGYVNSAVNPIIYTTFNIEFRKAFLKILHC
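D2 cells co-treated with compound plus 50 nM dopamine (EC20) for 90 min at 37 deg C to detect potentiation. Beta-arrestin recruitment was read as enzyme-fragment luminescence after 1 h at ambient temperature. Full response was set by 57 uM dopamine.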
D2 PAM-2: positively modulates the human D2 dopamine receptor allosterically | AID 485347 | HEK293 T-REx D2, calcium flux, EC20 dopamine potentiation | 0.34% of 340,000 active | P14416 | potentiation, % at 10 µM;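 active = potentiation over 3 SD above the plate norm, cut at about 30% in these data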
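Potentiation of an EC20 dopamine calcium response measured kinetically over 180 s, after a preceding 180 s compound-only read flagging agonists. Cells: inducible Hek293 Trex D2 line, 4000/well, cultured overnight at 30 C before dye loading.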
D2 ag-1: agonists of human D2 dopamine receptor (beta-arrestin); DiscoveRx PathHunter D2 beta-arrestin, luminescence, 90 min; 100% = 57 uM dopamine signal; 0.084% of 360,000 active; P14416; activation, % (concentration not given with the values); in the data active = activation above about 40%; inconclusive = between about 15% and that limit
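Agonist mode: compounds alone added to overnight-plated D2 PathHunter cells for 90 min at 37 C, with 57 uM final dopamine (EC100) defining full response. Beta-arrestin recruitment detected by chemiluminescent reagent, read after 1 h at ambient temperature.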
D2 ag-2: agonists of human D2 dopamine receptor. P14416. HEK293 T-REx D2 cells, calcium flux agonist mode. activation, % at 2 µM. 0.53% of 340,000 active;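 active = activation over 3 SD above normal in the single-dose calcium agonist read, cut at about 30% in these data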
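HEK293 Trex D2 cells, tetracycline-induced, o/n 30 C 5% CO2; no-wash Ca dye, RT 30–90 min; 10-cycle baseline, 23 nl cpd added, kinetic Ca read 180 s; agonist hits = positive Ca response.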
D2 antagonist: antagonizes the human D2 dopamine receptor; P14416; HEK293 TREx D2 cells, calcium flux, dopamine EC80; inhibition, % at 10 µM; 2% of 340,000 active; AID 485344; in the data active = inhibition above about 30%; inactive = below that, where a call was filed
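Measurement of antagonist activity uses fluorescent calcium dye in inducible HEK293 T-REx D2 cells: 10 s baseline, compound addition with 180 s read, EC80 dopamine addition with a further 180 s read.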
Each line names hits and unclear results; the compound was inactive in the other large screens.

O=C(Nc1ccc(F)cc1F)c1ccc(CN2CC(=O)N3CCCCC3C2=O)cc1 (configuration not stated)	none (no result: D2 PAM-1, D2 ag-1, D2 antagonist)
O=C(NCCN1CCOCC1)c1ccc([N+](=O)[O-])cc1[N+](=O)[O-]	D2 PAM-1 50, D2 antagonist 43
COc1ccc(OC)c(/C=N/NC(=O)CCc2n[nH]c(=O)[nH]c2=O)c1	none
Cc1cc(OC(C)C(=O)N2CCN(CCc3ccccn3)CC2)ccc1Cl (configuration not stated)	none (no result: D2 PAM-1, D2 ag-1, D2 antagonist)
Cc1nc(C)c(C(=O)NCc2ccc(Cl)cc2)o1	none
COCc1cc(C)nc2sc(C(=O)Nc3cc(C)ccc3F)c(N)c12	none (no result: D2 PAM-1, D2 ag-1, D2 antagonist)
CCOC(=O)C1CCCN(C(=O)c2cc3c(=O)n4ccccc4nc3s2)C1 (configuration not stated)	D2 PAM-2 44.2
CCCCN(C)C(=O)CN1C(=O)c2cccnc2Oc2ccc(Cl)cc21	none (no result: D2 PAM-1, D2 ag-1, D2 antagonist)
CCC(C)NCCOc1ccc(C)cc1[N+](=O)[O-] (configuration not stated)	D2 antagonist 53.7
CC1(C)O[C@H]2[C@@H](O1)[C@@H](C(=O)Nc1cc(F)ccc1F)O[C@@H]1OC(C)(C)O[C@@H]12	none (no result: D2 PAM-1, D2 ag-1, D2 ag-2, D2 antagonist)
COc1ccccc1N1CCN(c2ccc(=O)n(CC(=O)NCc3ccc(F)cc3)n2)CC1	none (no result: D2 PAM-1, D2 PAM-2, D2 ag-1, D2 antagonist)
Cc1cc2nc3c(=O)n(C4CCCCC4)c(=O)[nH]c3nc2cc1N	D2 ag-2 61.4
CCCCn1c(SCC(=O)c2ccccc2)nc2sc3c(c2c1=O)CCCC3	none (no result: D2 PAM-1, D2 PAM-2, D2 ag-1, D2 antagonist)
Cc1ccsc1C(=O)N1CCC1(C)C(=O)NS(=O)(=O)c1cccc(F)c1 (configuration not stated)	none (no result: D2 PAM-2, D2 ag-2, D2 antagonist)
CN1CCN(C2=Cc3ccc(Cl)cc3Sc3ccc(F)cc32)CC1	D2 antagonist 103
CC(C)N(Cc1ccccc1)C(=O)COC(=O)C1CCN(c2ccc(C(F)(F)F)cn2)CC1	none
Cc1cccc(N2CCN(C(=O)CCc3c(C)nc4ncnn4c3C)CC2)c1C	none (no result: D2 PAM-1, D2 ag-1, D2 antagonist)
CN(/N=C/c1ccc(-c2ccc([N+](=O)[O-])cc2)o1)c1ccccc1	D2 ag-2 30
COC(=O)c1ccc(NC(=O)CC2C(=O)N(c3ccccc3)C(=O)N2C2CCCC2)cc1 (configuration not stated)	none (no result: D2 PAM-1, D2 ag-1, D2 ag-2, D2 antagonist)
COc1ccc(CNC(=O)COC(=O)c2n[nH]c3ccccc23)cc1OC	D2 antagonist 30
COc1ccc(NC(=O)c2cccs2)cn1	none
O=C(Cc1noc2ccccc12)NNC(=S)Nc1ccc(Cl)cc1	D2 antagonist 48
Cc1cccn2c(=O)c3cc(C#N)c(=O)n(Cc4cccnc4)c3nc12	D2 antagonist 41
C=CCc1cc(Cl)ccc1OCCNCCOC	D2 antagonist 55.2
O=C(CCc1ccc(S(=O)(=O)N2CCOCC2)cc1)N/N=C/c1ccc(F)cc1F	none
Cc1ccc2c(Cl)c(C(=O)Nc3ccc4c(c3)OCO4)sc2c1	D2 antagonist 33.6
CCN(CC)c1ccc2cc(C(N)=O)c(=O)oc2c1	none
CCOC(=O)c1c(C)oc2c1c1c(c3ccccc32)OCN(Cc2cccnc2)C1	D2 PAM-1 113, D2 ag-1 inconclusive
COc1ccc(NC(C)=O)cc1NC(=O)CN1CCN(S(=O)(=O)c2ccc(C(C)C)cc2)CC1	D2 antagonist 38
CCC1CCCCN1C(=O)N[C@@H](CCSC)C(=O)OC (some centres not stated)	D2 antagonist 36.7
O=S(=O)(c1ccc(Cl)cc1)N1CCN(c2ncccn2)CC1	none
CC1Cc2ccccc2N1C(=O)CN1CCN(Cc2ccccc2)CC1 (configuration not stated)	D2 antagonist 41
CCn1c(SCc2ccc(F)cc2Cl)nc(=O)c2c(C(=O)OC)cc(C3CC3)nc21	none (no result: D2 PAM-1, D2 ag-1, D2 antagonist)
CN(C)c1ccc(C(CNS(=O)(=O)c2ccc(Br)cc2)N2CCCC2)cc1 (configuration not stated)	none (no result: D2 PAM-1, D2 ag-1, D2 antagonist)
Cc1cccc(-n2nnc(C(=O)NCc3ccccn3)c2N)c1	D2 antagonist 30.5
O=C1CCN(Cc2ccccc2)CCN1[C@H](COc1ccccc1)Cc1ccccc1	none
O=C(COC(=O)CCc1c[nH]c(=O)[nH]1)Nc1cccc(Cl)c1	D2 antagonist 35
CCCn1c(Nc2cccc(OC)c2)nc2ccccc21	D2 antagonist 38.8
COC(=O)C1CCC(=O)N1C(c1ccc(OC)cc1)c1cc(OC)c(OC)c(OC)c1 (configuration not stated)	none (no result: D2 PAM-2, D2 ag-2, D2 antagonist)
COc1ccc(O)c(N)c1	D2 PAM-2 43.2 (no result: D2 PAM-1, D2 ag-1)
Cc1nc2sccn2c(=O)c1S(=O)(=O)N1CCN(c2ccc(F)cc2)CC1	none
